Results published in PubChem BioAssay.
Where “and” joins values, the source holds several entries; their conditions need not be identical. Equal values may be shown once. Calls of active or inactive are those of the source. Unless noted, no stated cut-off is given here; in the data, active means inhibition above about 80%; inactive means the rest.

Tests used:
[1] = RCMB18 cell growth, single agent and combined, cisplatin and BGB IC40 combos (AID 1671462); details: RCMB18 medulloblastoma cells, stronger effect = higher value;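 further: cells exposed to compound for four days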
[2] = CRL1545 cell growth, single agent and combined, cisplatin and BGB IC20 combos (AID 1671464); details: CRL1545 osteosarcoma cells, stronger effect = higher value;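 further: cells exposed to compound for 96 hours before readout; 0% = vehicle DMSO and 100% = high DMSO killing control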
[3] = growth inhibition, single agent or in combination, cell-based, chromothripsis tumors, cisplatin or BGB combos (AID 1671449); details: LFS_MB_P medulloblastoma cells;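 further: cells exposed for 96 hours; 0% = vehicle DMSO and 100% = killing by high DMSO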
[4] = growth inhibition, single agent and combos, cell-based, chromothripsis tumors, cisplatin or BGB combos (AID 1671450); details: HDN33 neuroblastoma cells, stronger effect = higher value;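 further: cells exposed to compound for four days; 0% = vehicle DMSO and 100% = cell killing by high DMSO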
[5] = growth inhibition, single agents and combos, ICB984, cell-based, cisplatin or BGB combos, synergistic combos for chromothripsis tumors (AID 1671451; call rule not given here;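 further: cells exposed for 96 hours before readout; 0% = vehicle DMSO and 100% = killing by high DMSO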); details: ICB984 medulloblastoma cells, drug combinations, stronger effect = higher value
[6] = growth inhibition, single agents and combos, LFS_MB_1R, cell-based, cisplatin or BGB combos, synergistic combos for chromothripsis tumors (AID 1671452); details: LFS_MB_1R medulloblastoma cells, stronger effect = higher value;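 further: cells exposed for 96 hours before readout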
[7] = growth inhibition, single agents and combos, HTB85, cell-based, BGB or cisplatin IC20 combos, synergistic combos for chromothripsis tumors (AID 1671453); details: HTB85 osteosarcoma cells, drug combinations, stronger effect = higher value;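 further: cells exposed for 96 hours before readout; 0% = vehicle DMSO and 100% = high DMSO killing control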
[8] = growth inhibition, single agents and combos, CRL2098, cell-based, BGB or cisplatin IC20 combos, synergistic combos for chromothripsis tumors (AID 1671454); details: CRL2098 osteosarcoma cells, drug combinations, stronger effect = higher value;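 further: cells exposed for 96 h before readout; 0% = vehicle DMSO and 100% = killing by high DMSO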
[9] = growth inhibition, single agents and combos, HD-MB03, cell-based, BGB or cisplatin IC20 combos, synergistic combos for chromothripsis tumors (AID 1671455; in the data active means inhibition above about 83%;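 further: 0% = vehicle DMSO and 100% = high DMSO as cytotoxic control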); details: HD-MB03 medulloblastoma cells, stronger effect = higher value
[10] = growth inhibition, single agents and combos, UWB1.289, cell-based, BGB or cisplatin combos, synergistic combos for chromothripsis tumors (AID 1671456); details: UWB1.289 ovarian carcinoma cells, stronger effect = higher value;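 further: cells exposed to compound for four days; 0% = vehicle DMSO and 100% = killing by high DMSO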
[11] = growth inhibition, single agents and combos, LFS_MB_2R, cell-based, cisplatin combos, synergistic combos for chromothripsis tumors (AID 1671457); details: LFS_MB_2R medulloblastoma cells, stronger effect = higher value;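 further: cells exposed to compound for four days before readout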
[12] = growth inhibition, MDA-MB-436, cell-based, BGB or cisplatin combos, synergistic combos for chromothripsis tumors (AID 1671458; call rule not given here;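 further: cells exposed for 96 hours; 0% = vehicle DMSO and 100% = killing by high DMSO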); details: MDA-MB-436 breast carcinoma growth inhibition, drug combinations, stronger effect = higher value
[13] = UWB1.289_BRCA1 ovarian cancer growth, cell-based, BGB or cisplatin combinations (AID 1671459); details: UWB1.289 BRCA1 ovarian carcinoma, drug combinations, stronger effect = higher value
[14] = drug combination toxicity in non-malignant astrocytes – cell-based, BGB or cisplatin IC20 combos, cytotoxicity control for chromothriptic childhood tumor combination screen (AID 1671460); details: Human astrocytes, viability inhibition, drug combinations, at 0.5 µM, stronger effect = higher value;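 further: cells exposed to compounds for 96 hours before viability readout; 0% = vehicle and 100% = killing control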
[15] = BT084 cell growth, single and combined drugs, ICGC_MB145, cisplatin and BGB IC40 combos (AID 1671461); details: BT084 medulloblastoma cells, drug combinations, stronger effect = higher value;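 further: cells exposed to drugs for 96 hours; 0% = vehicle DMSO and 100% = high DMSO full killing control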
[16] = galactose survival enhancers in mitochondrial complex I cybrids – cell-based, galactose medium, ATP luminescence, primary screen (AID 1645843;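 active means z-score of at least 1.8 in each of two replicates, scored against plate mean and spread of sample wells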;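 further: positive z means more ATP and so rescue of galactose-driven cybrid death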); details: complex I mutant cybrid cells, 72 h, stronger effect = higher value
[17] = measured here: BGB IC40 combination, at 0.05 µM
[18] = measured here: combination with cisplatin, at 0.5 µM
[19] = measured here: with BGB IC20 combination, at 0.5 µM
[20] = measured here: with cisplatin IC20 combination, at 0.5 µM
[21] = measured here: combination with BGB IC40, at 0.05 µM
[22] = measured here: combination with cisplatin, at 5 µM

## CCCCCCCCCC(=O)N[C@@H](Cc1c[nH]c2ccccc12)C(=O)N[C@@H](CC(N)=O)C(=O)N[C@@H](CC(=O)O)C(=O)NC1C(=O)NCC(=O)N[C@@H](CCCN)C(=O)N[C@@H](CC(=O)O)C(=O)N[C@H](C)C(=O)N[C@@H](CC(=O)O)C(=O)NCC(=O)N[C@H](CO)C(=O)N[C@@H](C(C)CC(=O)O)C(=O)N[C@@H](CC(=O)c2ccccc2N)C(=O)OC1C (stereo not given in full)
[1]; [17]
  inhibition: -12.3% and 4.76%
[1]; [18]
  inhibition: -0.362% and -63.9%
[1]; single agent, at 5 µM
  inhibition: -26.6% and -8.51%
[2]; at 0.5 µM
  inhibition: 12.4% (inactive) and 0.47% (inactive)
[2]; [19]
  inhibition: 12.1% and 6.43%
[2]; [20]
  inhibition: 10.6% and -4.18%
[2]; single agent, at 0.05 µM
  inhibition: -15.3% and 8.61%
[2]; single agent, at 5 µM
  inhibition: 20.8% and -15.6%

## C[n+]1ccc(-c2c3nc(c(-c4cc[n+](C)cc4)c4ccc([nH]4)c(-c4cc[n+](C)cc4)c4nc(c(-c5cc[n+](C)cc5)c5ccc2[nH]5)C=C4)C=C3)cc1
[3]; at 0.5 µM, stronger effect = higher value
  inhibition: -16.4% (inactive)
[3]; measured here: combination with BGB IC20, at 0.005 µM
  inhibition: 4.93%
[3]; measured here: combination with BGB IC40, at 0.005 µM
  inhibition: -7.27%
[3]; [21]
  inhibition: 5.45%
[3]; measured here: combination with cisplatin, at 0.5 µM, stronger effect = higher value
  inhibition: -7.43%
[3]; measured here: combination with cisplatin, at 5 µM, stronger effect = higher value
  inhibition: 6.44%
[4]; BGB combo, at 5 µM
  inhibition: -33%
[4]; at 0.5 µM
  inhibition: -31.4% (inactive)
[4]; cisplatin combo, at 5 µM
  inhibition: -48.7%
[4]; [19]
  inhibition: -41%
[4]; [20]
  inhibition: -34.4%
[4]; single agent, at 5 µM
  inhibition: -48.2%
[5]; BGB IC20 combo, at 0.005 µM
  inhibition: -7.96%
[5]; BGB IC40 combo, at 0.005 µM
  inhibition: -38.9%
[5]; BGB IC40 combo, at 0.05 µM
  inhibition: -28.5%
[5]; at 0.5 µM
  inhibition: -22.5% (inactive)
[5]; cisplatin combo, at 0.05 µM
  inhibition: -33.6%
[5]; cisplatin combo, at 0.5 µM
  inhibition: -35.2%
[5]; cisplatin combo, at 5 µM
  inhibition: -30.8%
[5]; measured here: 5 uM single agent, at 5 µM
  inhibition: -3.94%
[6]; at 0.5 µM
  inhibition: -33.2% (inactive)
[6]; [21]
  inhibition: -38.7%
[6]; [18]
  inhibition: -36.8%
[6]; [22]
  inhibition: -24.6%
[7]; at 0.5 µM
  inhibition: -31.3% (inactive)
[7]; measured here: with BGB IC20, at 0.5 µM
  inhibition: -48.7%
[7]; measured here: with BGB IC20, at 5 µM
  inhibition: -28.8%
[7]; measured here: with cisplatin IC20, at 0.5 µM
  inhibition: -29.2%
[7]; measured here: with cisplatin IC20, at 5 µM
  inhibition: 1.2%
[7]; single agent, at 5 µM
  inhibition: -24.3%
[8]; at 0.5 µM
  inhibition: -75.6% (inactive)
[8]; measured here: combination with BGB at IC20, at 0.5 µM
  inhibition: -55.7%
[8]; measured here: combination with cisplatin at IC20, at 0.5 µM
  inhibition: -59.6%
[9]; at 0.5 µM
  inhibition: -18.1% (inactive)
[9]; measured here: combo with BGB at IC20, at 0.5 µM
  inhibition: -21.5%
[9]; measured here: combo with cisplatin at IC20, at 0.5 µM
  inhibition: -12.4%
[10]; at 0.5 µM
  inhibition: -15% (inactive)
[10]; measured here: inhibition with BGB combination, at 0.05 µM
  inhibition: -39.4%
[10]; measured here: inhibition with cisplatin combination, at 0.05 µM
  inhibition: -10%
[11]; at 0.5 µM
  inhibition: -18.1% (inactive)
[11]; [18]
  inhibition: -16.6%
[11]; [22]
  inhibition: -12.4%
[12]; at 0.5 µM
  inhibition: -9.73% (inactive)
[12]; measured here: BGB combination, at 0.5 µM
  inhibition: -10.7%
[12]; measured here: BGB combination, at 5 µM
  inhibition: -18%
[12]; measured here: cisplatin combination, at 0.5 µM
  inhibition: -7.22%
[12]; measured here: cisplatin combination, at 5 µM
  inhibition: -11.9%
[13]; BGB combination, concentration series, at 5 µM
  inhibition: -36.3%
[13]; at 0.5 µM
  inhibition: -17.4% (inactive)
[13]; cisplatin combination, concentration series, at 5 µM
  inhibition: -6.54%
[14]
  inhibition: -1.53% (inactive)
[14]; measured here: combo with BGB IC20
  inhibition: 4.28%
[14]; measured here: combo with cisplatin IC20
  inhibition: 3.89%
[15]; at 0.5 µM
  inhibition: -2.03% (inactive)
[15]; cisplatin combination, at 0.5 µM
  inhibition: -16.4%
[15]; cisplatin combination, at 5 µM
  inhibition: 4.22%
[15]; measured here: BGB IC40 combination 0.05 uM, at 0.05 µM
  inhibition: -24.6%
[15]; single agent, at 5 µM
  inhibition: -14.3%
[1]; at 0.5 µM
  inhibition: -13.6% (inactive)
[1]; cisplatin combo, at 5 µM
  inhibition: 1.63%
[1]; [17]
  inhibition: -15.7%
[1]; [18]
  inhibition: -4.98%
[1]; single agent, at 5 µM
  inhibition: -32.1%
[2]; at 0.5 µM
  inhibition: -40.2% (inactive)
[2]; [19]
  inhibition: -36.3%
[2]; [20]
  inhibition: -42.2%
[2]; single agent, at 0.05 µM
  inhibition: -36.8%
[2]; single agent, at 5 µM
  inhibition: 45%

## CC(CCN1CCC(Cn2cc(CCO)nn2)CC1)CC(C)(C)C (stereo not given)
[16]
  z-score: -0.27 (inactive)

## CCCCc1cn(C2CCN(C3CCCC(C)(C)C3)CC2)nn1 (stereo not given)
[16]
  z-score: -0.56 (inactive)

## CC(CCCC(C)(C)O)CCNC(C1CC1)C1CC1 (stereo not given)
[16]
  z-score: -0.515 (inactive)

## Clc1cccn2c(-c3ccccc3OC3CCCC3)nnc12
[16]
  z-score: 0.365 (inactive)
